Measurements: PubChem BioAssay (NCATS)
Inconclusive results are not listed. The source made the active and inactive calls. Unless noted, the call rests on the fitted dose curve. Starred links: 1 amine or outer side, 2 acyl side, 3 side chain; linkers in the order of their positions; H or OH if unused. Positions of bridges follow the written chain, without caps; N, C: chain ends. Non-standard residues stand in square brackets, D forms with d. Residues, ends and D or L forms follow the SMILES beside them. ξ: configuration not given here. *: point of attachment. ΔAla(3-NHCONH2) = NC(=O)NC=C(N)C(=O)O; X1 = NC1=NCCC(C(N[*:1])C(=O)[*:2])N1; ξβ3hOrn = NCCCC(N)CC(=O)*; Dap = NC[CH](N)C(=O)O

Key:
[1] = qHTS for Inhibitors of the Functional Ribonucleoprotein Complex (vRNP) of Lassa (LASV) Arenavirus: LASV Primary Screen - GLuc reporter signal (AID 1347082; calls by dose curve; tested in HEK293 reporter line; further: series mostly up to about 57 µM; nearly all actives have a fitted effect of over 60% in size)
[2] = qHTS for Inhibitors of the Functional Ribonucleoprotein Complex (vRNP) of Lassa (LASV) Arenavirus: Viability assay - alamar blue signal for LASV Primary Screen (AID 1347083; calls by dose curve; tested in HEK293 reporter line; further: nearly all actives have a fitted effect of over 80% in size; further: potency means the concentration at half of the fitted maximal effect; on activity change, negative = reduced viability: series mostly up to about 57 µM)
[3] = qHTS for Inhibitors of the Functional Ribonucleoprotein Complex (vRNP) of Lymphocytic Choriomeningitis Arenaviruses (LCMV): Viability assay - alamar blue signal for LCMV Primary Screen (AID 1347085; calls by dose curve; tested in HEK293 reporter line; further: nearly all actives have a fitted effect of over 80% in size; further: potency means the concentration at half of the fitted maximal effect; on activity change, negative = lower viability: series mostly up to about 57 µM)
[4] = target: Nucleoprotein (Lymphocytic choriomeningitis virus (strain Armstrong)) (UniProt P09992); test: qHTS for Inhibitors of the Functional Ribonucleoprotein Complex (vRNP) of Lymphocytic Choriomeningitis Arenaviruses (LCMV): LCMV Primary Screen - GLuc reporter signal (AID 1347086); further: series mostly up to about 57 µM; nearly all actives have a fitted effect of over 70% in size
On the % scale 0 is the no-effect control and ±100 the full control effect.

Chain of Nucleoprotein (Lymphocytic choriomeningitis virus (strain Armstrong)) (P09992 whole entry, looked up): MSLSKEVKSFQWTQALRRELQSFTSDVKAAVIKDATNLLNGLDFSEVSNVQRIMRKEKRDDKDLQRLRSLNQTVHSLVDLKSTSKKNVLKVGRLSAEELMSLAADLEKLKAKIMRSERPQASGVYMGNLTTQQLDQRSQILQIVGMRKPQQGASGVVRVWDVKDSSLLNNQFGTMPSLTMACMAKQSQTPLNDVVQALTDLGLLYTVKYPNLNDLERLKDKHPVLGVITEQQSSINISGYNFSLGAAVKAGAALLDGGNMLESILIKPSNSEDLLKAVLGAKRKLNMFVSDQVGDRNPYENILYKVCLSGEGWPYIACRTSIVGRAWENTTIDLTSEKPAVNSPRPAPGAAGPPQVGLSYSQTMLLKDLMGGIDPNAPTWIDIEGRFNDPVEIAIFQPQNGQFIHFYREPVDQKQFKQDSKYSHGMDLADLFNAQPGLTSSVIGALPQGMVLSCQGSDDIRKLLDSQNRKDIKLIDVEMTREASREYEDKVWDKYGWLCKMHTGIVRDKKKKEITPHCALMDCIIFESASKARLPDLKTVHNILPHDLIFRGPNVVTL

O=C1N=C(O)CN1/N=C/c1ccc(-c2ccc([N+](=O)[O-])cc2)o1
inactive: Potency [1] | Potency [2] | Potency [3] | Potency [4]

COc1nc(N)nc2c1ncn2[C@@H]1O[C@H](CO)[C@@H](O)[C@@H]1O
inactive: Potency [1] | Potency [2] | Potency [3] | Potency [4]

O[C@@H](c1cc(C(F)(F)F)nc2c(C(F)(F)F)cccc12)[C@H]1CCCCN1
inactive: Potency [1] | Potency [2] | Potency [3] | Potency [4]

CCc1nc(N)nc(N)c1-c1ccc(Cl)cc1
active: Potency [2] 38.5 µM | Potency [3] 7.69 µM
inactive: Potency [1] | Potency [4]

CNCCCC1c2ccccc2C=Cc2ccccc21
inactive: Potency [1] | Potency [2] | Potency [3] | Potency [4]

N=c1nc(N2CCCCC2)cc(N)n1O
inactive: Potency [1] | Potency [2] | Potency [3] | Potency [4]

CN(C)CCOC(c1ccc(Cl)cc1)c1ccccn1 (centres undefined)
inactive: Potency [1] | Potency [2] | Potency [3] | Potency [4]

CCCN1C[C@H](CSC)C[C@@H]2c3cccc4[nH]cc(c34)C[C@H]21
inactive: Potency [1] | Potency [2] | Potency [3] | Potency [4]

Cn1cnc2c(F)c(Nc3ccc(Br)cc3Cl)c(C(=O)NOCCO)cc21
inactive: Potency [1] | Potency [2] | Potency [3] | Potency [4]

O=C1[C@H](CC[C@H](O)c2ccc(F)cc2)[C@@H](c2ccc(O)cc2)N1c1ccc(F)cc1
inactive: Potency [1] | Potency [2] | Potency [3] | Potency [4]

Cc1[nH]cnc1CN1CCc2c(c3ccccc3n2C)C1=O
inactive: Potency [1] | Potency [2] | Potency [3] | Potency [4]

CN1CCN(C2=Nc3cc(Cl)ccc3Nc3ccccc32)CC1
inactive: Potency [1] | Potency [2] | Potency [3] | Potency [4]

CNC1(C)C2CCC(C2)C1(C)C (centres undefined)
inactive: Potency [1] | Potency [2] | Potency [3] | Potency [4]

CC(C(=O)O)c1cccc(C(=O)c2ccccc2)c1 (centres undefined)
inactive: Potency [1] | Potency [2] | Potency [3] | Potency [4]

Cc1ccc(O)c([C@H](CCN(C(C)C)C(C)C)c2ccccc2)c1
inactive: Potency [1] | Potency [2] | Potency [3] | Potency [4]

CN(C)CCC=C1c2ccccc2C=Cc2ccccc21
inactive: Potency [1] | Potency [2] | Potency [3] | Potency [4]

O=C1NC(=O)C(c2ccccc2)(c2ccccc2)N1
inactive: Potency [1] | Potency [2] | Potency [3] | Potency [4]

Cc1ccnc2c1NC(=O)c1cccnc1N2C1CC1
inactive: Potency [1] | Potency [2] | Potency [3] | Potency [4]

COC(=O)[C@@H]1CC2=CC(=O)CC[C@]2(C)[C@@]23O[C@@H]2C[C@@]2(C)[C@@H](CC[C@@]24CCC(=O)O4)[C@H]13
inactive: Potency [1] | Potency [2] | Potency [3] | Potency [4]

CCc1ccc(CCOc2ccc(CC3SC(=O)NC3=O)cc2)nc1 (centres undefined)
inactive: Potency [1] | Potency [2] | Potency [3] | Potency [4]

CN(C)CCC=C1c2ccccc2CCc2ccccc21
inactive: Potency [1] | Potency [2] | Potency [3] | Potency [4]

COC(c1ccccc1)(c1ccccc1)[C@H](Oc1nc(C)cc(C)n1)C(=O)O
inactive: Potency [1] | Potency [2] | Potency [3] | Potency [4]

CCCCN1C[C@H](O)[C@@H](O)[C@H](O)[C@H]1CO
inactive: Potency [1] | Potency [2] | Potency [3] | Potency [4]

CN(C)CCC[C@@]1(c2ccc(F)cc2)OCc2cc(C#N)ccc21
inactive: Potency [1] | Potency [2] | Potency [3] | Potency [4]

CC(=O)O[C@]1(C(C)=O)CC[C@H]2[C@@H]3C=C(C)C4=CC(=O)CC[C@]4(C)[C@H]3CC[C@@]21C
inactive: Potency [1] | Potency [2] | Potency [3] | Potency [4]

Cc1cccc(C)c1OCC(C)N (centres undefined)
inactive: Potency [1] | Potency [2] | Potency [3] | Potency [4]

CN1C(CCl)Nc2cc(Cl)c(S(N)(=O)=O)cc2S1(=O)=O (centres undefined)
inactive: Potency [1] | Potency [2] | Potency [3] | Potency [4]

C[C@H]1[C@H](NC(=O)/C(=N/OC(C)(C)C(=O)O)c2csc(N)n2)C(=O)N1S(=O)(=O)O (stereo in doubt)
inactive: Potency [1] | Potency [2] | Potency [3] | Potency [4]

NCCCC(N)CC(=O)NCC1NC(=O)C(CO)NC(=O)C(N)CNC(=O)C(C2CCN=C(N)N2)NC(=O)C(=CNC(N)=O)NC1=O (stereo not drawn) (H-[Dap]S[Dap](ξβ3hOrn)[ΔAla(3-NHCONH2)][X1]; lactam 1-C; configuration not given here)
inactive: activity change, negative = inhibition [1] 2.05% [at 0.757 µM] | activity change, negative = reduced viability [2] -7.39% [at 0.757 µM] | activity change, negative = lower viability [3] -4.22% [at 0.757 µM] | activity change, negative = inhibition [4] -2.08% [at 0.757 µM]

O=NN(CCCl)C(=O)NC1CCCCC1
inactive: Potency [1] | Potency [2] | Potency [3] | Potency [4]

O=C(OC1C[C@H]2CC[C@@H](C1)[N+]21CCCC1)C(O)(c1ccccc1)c1ccccc1 (some centres undefined)
inactive: Potency [1] | Potency [2] | Potency [3] | Potency [4]

CN1CCC[C@@H]1Cc1c[nH]c2ccc(CCS(=O)(=O)c3ccccc3)cc12
inactive: Potency [1] | Potency [2] | Potency [3] | Potency [4]

CO/N=C1\CN(c2nc3c(cc2F)c(=O)c(C(=O)O)cn3C2CC2)CC1CN (centres undefined)
inactive: Potency [1] | Potency [2] | Potency [3] | Potency [4]

CN/C(=C\[N+](=O)[O-])NCCSCc1ccc(CN(C)C)o1
inactive: Potency [1] | Potency [2] | Potency [3] | Potency [4]

O=C1CCc2cc(OCCCCc3nnnn3C3CCCCC3)ccc2N1
inactive: Potency [1] | Potency [2] | Potency [3] | Potency [4]

C[C@H]1O[C@H](O[C@H]2[C@H](O)[C@@H](O)[C@@H](O[C@H]3[C@H](O)[C@@H](O)[C@H](O)O[C@@H]3CO)O[C@@H]2CO)[C@H](O)[C@@H](O)[C@@H]1N[C@H]1C=C(CO)[C@@H](O)[C@H](O)[C@H]1O
inactive: Potency [1] | Potency [2] | Potency [3] | Potency [4]
